Source: PubChem BioAssay
TRPML1 inh: blocks the human TRPML1 channel; AID 624415; activity change, negative = inhibition, % (no concentration beside the values); hit rate 0.02% among 390,000; TRPML1-inducible cells, Ca2+ dye fluorescence, FDSS; active compounds read low; inhibition of EC80 agonist-evoked calcium signal; Q9GZU1; in the data active = activity change below about -50%; inconclusive = between about -30% and that limit;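 note: stimulus is agonist 54-4 at its EC80 concentration; % is set by controls: 0 for no effect and ±100 for the full control effect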
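Calcium fluorescence in TRPML1-DL cells induced overnight with Tet: a 110 s read after compound pin addition, then a 110 s antagonist read after challenge with 54-4 at 4 uM final (EC80).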
KCNH2 3.1 block: blocks the human KCNH2 3.1 channel isoform; activity change, % (tested at about 1.8 µM); AID 720553; hit rate 0.95% among 340,000; U2OS KCNH2 3.1, thallium flux FluxOr; active compounds read low;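 active = maximum activity change below -70%; inconclusive = maximum activity change from -70% to -50%; inactive = maximum activity change above -50%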;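 note: thallium influx rate constant from kinetic fluorescence after stimulation buffer; % is set by controls: 0 for no effect and ±100 for the full control effect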
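U2OS cells transduced with KCNH2 3.1 mutant virus (1.77 x 10^8 /mL, 4 h), plated overnight at 37 C, loaded 45 min with FluxOr dye plus Red40 quencher. Thallium flux rate constant from kinetic reads after stimulation buffer, normalised to controls.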
TRPV1 ag: human TRPV1 agonism. TRPV1-expressing cells, Fluo-8 calcium influx, agonist mode. activation, % at 8.33 µM. hit rate 0.19% among 320,000. AID 540275; in the data active = activation above about 80%; inconclusive = between about 30% and that limit; note: 0% is about no effect
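TRPV1-expressing cells were cultured overnight at 35.5C and loaded with Fluo-8 calcium dye for 40 to 90 min at room temperature. After a 10 s baseline, compound was added and calcium influx was read kinetically for 3 min (ex 480/em 520 nm).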
KCNH2 WT inh: KCNH2 (human, wildtype) channel inhibition | hit rate 0.37% among 340,000 | U2OS, BacMam KCNH2, thallium flux FluxOr; active compounds read low | Q12809 | activity change, % at 1.84 µM;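 active = maximum activity change below -70%; inconclusive = maximum activity change between -70% and -50%; inactive = maximum activity change above -50%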; note: % is set by controls: 0 for no effect and ±100 for the full control effect
Target sequence (Q12809 whole entry, looked up): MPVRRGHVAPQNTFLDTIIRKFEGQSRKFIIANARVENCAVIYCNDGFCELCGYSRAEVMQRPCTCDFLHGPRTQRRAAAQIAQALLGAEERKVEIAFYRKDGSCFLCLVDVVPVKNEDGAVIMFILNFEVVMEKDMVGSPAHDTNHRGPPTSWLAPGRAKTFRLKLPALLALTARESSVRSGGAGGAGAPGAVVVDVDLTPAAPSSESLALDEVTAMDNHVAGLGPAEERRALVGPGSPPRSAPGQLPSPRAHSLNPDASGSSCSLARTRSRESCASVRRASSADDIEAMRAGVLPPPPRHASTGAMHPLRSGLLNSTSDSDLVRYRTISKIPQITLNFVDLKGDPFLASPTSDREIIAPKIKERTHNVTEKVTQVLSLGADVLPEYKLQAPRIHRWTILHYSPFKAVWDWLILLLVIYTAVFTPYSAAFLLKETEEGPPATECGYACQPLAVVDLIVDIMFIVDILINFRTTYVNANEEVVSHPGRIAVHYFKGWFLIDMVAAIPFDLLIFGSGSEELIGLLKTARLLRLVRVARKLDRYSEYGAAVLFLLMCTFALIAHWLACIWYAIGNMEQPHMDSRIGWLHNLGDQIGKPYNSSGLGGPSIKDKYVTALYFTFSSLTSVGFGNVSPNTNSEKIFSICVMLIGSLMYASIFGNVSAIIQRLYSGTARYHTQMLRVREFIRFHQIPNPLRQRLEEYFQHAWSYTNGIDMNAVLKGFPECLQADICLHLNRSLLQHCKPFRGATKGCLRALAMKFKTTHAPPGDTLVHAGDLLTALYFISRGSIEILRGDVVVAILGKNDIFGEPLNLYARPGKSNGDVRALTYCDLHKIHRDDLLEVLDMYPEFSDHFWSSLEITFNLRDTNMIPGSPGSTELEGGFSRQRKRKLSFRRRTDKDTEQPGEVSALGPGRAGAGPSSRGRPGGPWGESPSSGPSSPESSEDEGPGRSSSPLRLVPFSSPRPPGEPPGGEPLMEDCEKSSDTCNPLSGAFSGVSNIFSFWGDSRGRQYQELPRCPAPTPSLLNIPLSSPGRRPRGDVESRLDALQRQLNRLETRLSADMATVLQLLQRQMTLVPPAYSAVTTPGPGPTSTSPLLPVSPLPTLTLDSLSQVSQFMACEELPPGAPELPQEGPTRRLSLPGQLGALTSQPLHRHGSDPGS
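U2OS cells were transduced with wild-type KCNH2 virus (2.03 x 10^8 / mL) for 4 h at room temperature, then cultured overnight at 37 C. Thallium flux was read with FluxOr dye. Rate constants were normalized to DMSO controls.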
TRPML1 ag: agonists of human TRPML1 channel; activation, % (concentration not given with the values); hit rate 0.12% among 410,000; Q9GZU1; TRPML1-expressing cells, Ca2+ dye fluorescence, FDSS; AID 624414; in the data active = activation above about 50%; inconclusive = mostly about 30% to 49%; note: 0% is about no effect
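Cells: TRPML1-DL, 1X Tet inducer, ~16 h at 37 degrees C/5% CO2. Dye: ABD Ca8 no-wash + quencher, 45-90 min RT. Read: 10 s baseline, compound add, 110 s agonist phase; 54-4 EC80 (4uM final), 110 s antagonist phase.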
TRPV1 potentiator: enhances activation of the human vanilloid receptor TRPV1; Q8NER1; TRPV1-expressing cells, Fluo-8 calcium influx, capsaicin EC20 potentiation; potentiation, % at 8.33 µM; hit rate 0.02% among 320,000; AID 540277; in the data active = potentiation above about 80%; inconclusive = between about 30% and that limit; note: 0% is about no effect
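Fluo-8 calcium influx in TRPV1-expressing cells, kinetic read (ex 480/em 520 nm). Compound added and read 3 min for agonist activity, followed by capsaicin at EC20 final and 2 min further read for enhancement.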
An asterisk follows results filed as active; ? = inconclusive; · = not tested or not shown; + = active, no number. Hits are enriched below; roughly 1.3% of the tested compounds scored in any of these assays.

SMILES	TRPML1 inh	KCNH2 3.1 block	TRPV1 ag	KCNH2 WT inh	TRPML1 ag	TRPV1 potentiator
COCCCNC(=O)CN1C(=O)c2c(c3ccccc3n2C)C1c1ccc(OC)cc1 (configuration not stated)	7	·	·	·	1	·
Cc1cccc(N2CCN(C(=O)c3cc4ccc5cccnc5c4[nH]3)CC2C)c1 (configuration not stated)	-3	·	·	·	1	·
COc1ccc([C@H]2C[C@H](n3cc(C4CC4)nn3)[C@@H](O)CN2CC2CCCCC2)cc1	-10	-84*	·	1	0	·
COc1ccc(OC)c(CN2CCN(Cc3ccc(OC)c(OC)c3OC)CC2)c1	-8	-5	·	16	0	·
CC(=O)c1cccc(NC(=O)NC2CCCc3ccccc32)c1 (configuration not stated)	-3	0	83*	2	1	4
COC(=O)C1=C(C)N(Cc2ccccc2)C(=NCc2cc(OC)c(OC)c(OC)c2)N[C@H]1c1ccc(Br)cc1	-20	-86*	-7	-14	1	12
CCOc1ccc(C(=O)Nc2ccc(NC(=O)c3ccco3)c(Cl)c2)cc1Cl	-9	-72*	-7	2	1	9
Cc1ccc2c(C)c(C(=O)NCC3CCOCC3)oc2c1C	11	2	·	-17	-1	·
Cc1cccc(-c2cc3nc(C)cc(N4CC(C)CC(C)C4)n3n2)c1 (configuration not stated)	1	-120*	2	-2	-1	2
COc1ccc(Nc2nnc(-c3ccc(C)c(S(=O)(=O)N4CCOCC4)c3)c3ccccc23)cc1	0	·	·	·	-1	·
Cc1ccc(C(=O)N/C(=C\c2cccs2)C(=O)NCCCN2CCOCC2)cc1	-5	-49	-2	-117*	0	?
CCc1cc2c3c(c(=O)oc2cc1OCC(=O)OC)CCCC3	·	-100*	19	0	·	-24
Cc1ccc(Cl)cc1N1CCN(C(=O)C2CCN(Cc3nc(-c4cccc(Cl)c4)oc3C)CC2)CC1	46	·	·	·	0	·
CCOC(=O)c1c(NC(=O)/C=C/c2ccc3c(c2)OCO3)sc(C)c1C	·	·	-1	·	·	15
CCNC(=O)Cc1c(OC)ccc2cc(Br)ccc12	-7	11	2	-4	-1	9
NC(=O)COC(=O)c1cccnc1Nc1ccccc1F	1	-72*	9	6	1	2
CCC(C)N(C)Cc1cccc(C2(O)CCN(S(=O)(=O)c3ccc(F)c(C)c3)CC2)c1 (configuration not stated)	-4	-100*	3	-43	1	0
Nc1cc(=O)[nH]c(SCc2cccc3ccccc23)n1	-21	4	-5	-8	0	18
O=C(C[n+]1cccc2cccc(O)c21)c1ccccc1	·	·	·	·	3	·
Cc1ccccc1C(=O)Nc1cccc(NC(=O)c2cccnc2)c1	-3	-12	0	-78*	0	-2
Clc1cccc[n+]1CCCCCC[n+]1ccccc1Cl	·	·	·	·	-1	·
O=S1(=O)CCO[C@H]2CCCC[C@@H]2N1Cc1ccccc1F	·	·	·	·	-1	·
CC1=C(C(=O)Nc2cccnc2)C(c2ccc(F)cc2)n2nc(SCc3ccccc3)nc2N1 (configuration not stated)	-8	·	·	·	0	·
Cc1cc(Cl)ccc1OCC(=O)N(Cc1ccc(N(C)C)cc1)CC1CCCO1 (configuration not stated)	22	·	·	·	3	·
Cc1ccccc1N(CC(=O)NC1CCCC1)C(=O)c1oc(C(C)(C)C)cc1C	-16	-40	-4	5	70*	-23
SMILES	TRPML1 inh	KCNH2 3.1 block	TRPV1 ag	KCNH2 WT inh	TRPML1 ag	TRPV1 potentiator
Cc1cc2c(cc3c(SCc4ccccc4Cl)nnc(C)n32)o1	9	·	·	·	0	·
COc1cccc(NC(=O)CSc2nc(=O)[nH]c3c2CCCC3)c1	6	·	·	·	-1	·
COC(=O)c1nnn(-c2ccc(F)c(Cl)c2)c1C(=O)OC	-7	-70*	0	5	3	20
CCc1ccc2[nH]c(C(=O)N(C)c3ccc(F)cc3F)cc2c1	-5	-71*	13	-1	4	-2
Cc1cccc(N2CCN(C(=O)C3CCN(S(=O)(=O)Cc4ccccc4)CC3)CC2)c1C	-5	·	·	·	-1	·
O=C(Nc1ccnn1C1CCN(Cc2ccc(Cl)cc2)CC1)C1CCCC1	5	-44	23	55	0	-26
COc1ccc(-c2nc(C)c(CCNC(=O)c3ccccc3Br)s2)cc1OC	-21	·	·	·	3	·
COc1ccccc1N1CCN(CCCn2c(=S)[nH]c3ccccc3c2=O)CC1	23	-28	19	39	1	6
SCc1nc2ccccc2[nH]1	·	·	·	·	0	·
COc1ccc(C2(CNC(=O)C(=O)Nc3ccc(F)cc3)CCCC2)cc1OC	-14	·	·	·	0	·
C/C(=N\Nc1ccc2nncn2n1)c1ccc(Br)s1	-10	3	96*	3	2	-10
Cc1cccc(N2CCN(CC(O)COc3ccc(Cl)cc3)CC2)c1 (configuration not stated)	-2	-79*	7	4	1	-8
O=C(Nc1ccnn1C1CCN(CCCc2ccccc2)CC1)c1ccccc1	19	-85*	2	?	1	-2
c1coc(CNc2nc(N3CCCCC3)nc3ccccc23)c1	14	-18	1	14	-1	-14
CCCCNC(=S)N1CCN(C(c2ccccc2)c2ccccc2)CC1	22	-8	81*	-3	1	7
C[C@@H]1CCC(=O)N(C[C@@H](C)CSc2ccc(Br)cc2)CC1	0	-113*	?	-1	2	-4
Cc1ccc(S(=O)(=O)C2(C(=O)Nc3ccc(Cl)c(C(F)(F)F)c3)CC2)cc1	41	·	·	·	5	·
COc1ccc(C2=C(C)C(N3CCC(C(=O)Nc4cc(C)ccc4C)CC3)=NS2(=O)=O)cc1	16	·	·	·	4	·
CSc1ccc(/C=C2\C=Cc3cc([N+](=O)[O-])ccc32)cc1	·	·	·	·	-1	·
